According to PubChem BioAssay (Tox21):
Results filed as inconclusive are left out. Activity calls are given as the source filed them. Unless noted, the call rests on the fitted dose curve.

Columns and labels:
[1] = Nuclear factor erythroid 2-related factor 2/antioxidant responsive element (Nrf2/ARE) small molecule agonists: qHTS cell viability counter screen in human keratinocytes (AID 1919968; active means well fitted curve in the direction sought with a large enough effect in the repeat runs; an effect the other way counts as inactive or inconclusive; further: nearly all actives have a fitted effect of over 55% in size)
Outline: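 KeratinoSens cells (HaCaT keratinocytes stably carrying an ARE-luciferase reporter) were seeded at 1,500 cells/well and rested 5 h at 37 C/5% CO2. They were then exposed to compounds in DMSO for 23 h. Viability was read by CellTiter-Fluor fluorescence after 1 h.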

[2] = Nuclear factor erythroid 2-related factor 2/antioxidant responsive element (Nrf2/ARE) small molecule agonists: luciferase reporter gene qHTS assay in human keratinocytes (AID 1919969); further: nearly all actives have a fitted effect of over 35% in size; further: potency means the concentration at half of the fitted maximal effect
[3] = target: Gonadotropin-releasing hormone receptor (Homo sapiens) (UniProt P30968); experiment: Human gonadotropin-releasing hormone receptor (GnRHR) small molecule agonists, calcium flux assay in GnRHR-HEK293 cells (AID 1920063); further: nearly all actives have a fitted effect of over 35% in size
Outline: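 HEK293 cells stably expressing human GnRHR were plated 18 h at 37 °C, loaded with calcium dye 1 h at 37 °C, then given compound in agonist mode; fluorescence (Ex/Em 480/540) read kinetically for 3 min at 1 s intervals.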

[4] = target: KiSS-1 receptor (Homo sapiens) (UniProt Q969F8); experiment: Human kisspeptin (KISS1R) small molecule agonists, calcium flux assay in KISS1R-HEK293 cells (AID 1920064; active means well fitted curve in the direction sought with a large enough effect in the repeat runs; an effect the other way counts as inactive or inconclusive)
Outline: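 HEK293 cells stably expressing human KISS1R were plated 18 h at 37 °C, loaded with calcium dye for 1 h at 37 °C, then given compound by pin tool. Fluorescence (Ex/Em 480/540) was read kinetically for 3 min.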

[5] = G protein-coupled receptor (GPCR) small molecule agonists, calcium flux assay: HEK293 wild type cell line counter screen (AID 1920065)
Outline: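 Cells were plated and cultured 18 h at 37 C/5% CO2, then loaded with calcium dye for 1 h at 37 C. Compounds in DMSO were pin-transferred in agonist mode, and fluorescence (Ex/Em 480/540) was read kinetically for 3 min at 1 s intervals.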

[6] = p53 small molecule agonists, cell-based qHTS assay with human liver microsomes (AID 1963577);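 further: p53 response element beta-lactamase reporter cells with liver microsomes plus NADPH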
Outline: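 HLM-supplemented p53RE-bla reporter assay: 16 h compound exposure at 37 C, microsomes and NADPH each 0.5 mg/mL final, read by fluorescence intensity.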

[7] = p53 small molecule agonists, cell-based qHTS assay with rat liver microsomes (AID 1963578)
Outline: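 Quantitative HTS of the Tox21 10K library: p53RE-bla cells, rat liver microsomes plus NADPH at 0.5 mg/mL final each, 16 h at 37 C, beta-lactamase fluorescence detection.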

[8] = p53 small molecule agonists, cell-based qHTS assay with human liver microsomes: qHTS cell viability counter screen (AID 1963579); further: nearly all actives have a fitted effect of over 45% in size
Outline: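 Viability of p53RE-bla cells is measured as CellTiter-Glo luminescence following a 16 h, 37 C incubation with compound, liver microsomes from human donors and NADPH.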

[9] = p53 small molecule agonists, cell-based qHTS assay with rat liver microsomes: qHTS cell viability counter screen (AID 1963580); further: nearly all actives have a fitted effect of over 45% in size
Outline: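 In HCT-116 cells carrying a p53 response element-bla reporter, compounds were metabolically activated in situ by rat liver microsomes with NADPH over 16 h. Cell ATP content then served as the cytotoxicity measure.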

[10] = p53 small molecule agonists, cell-based qHTS assay: qHTS cell viability counter screen (AID 1963581); further: nearly all actives have a fitted effect of over 45% in size
Outline: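 p53RE-bla HCT-116 cells were exposed to compounds for 16 h at 37 C; after the beta-lactamase FRET read in the same wells, CellTiter-Glo was added and luminescence (intracellular ATP) read after 30 min at room temperature.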

[11] = p53 small molecule agonists, cell-based qHTS assay (AID 1963582; active means well fitted activation curve with a large enough effect in the signal ratio in the repeat runs, not every such curve was filed as active; the % refers to the signal ratio)
Outline: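 p53RE-bla beta-lactamase reporter cells rested 5 h at 37 C/5% CO2, then received compounds in DMSO by pin transfer and were incubated 16 h at 37 C. LiveBLAzer B/G FRET substrate was loaded for 2 h at room temperature before fluorescence reading.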

[12] = target: 5-hydroxytryptamine receptor 2A (Homo sapiens) (UniProt P28223); experiment: 5-hydroxytryptamine receptor 2A (HTR2A) small molecule antagonists, cell-based qHTS assay (AID 1963586); further: nearly all actives have a fitted effect of over 45% in size
Outline: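 Antagonist-mode intracellular calcium assay: DOI (4 nM) added after 5 min compound pre-incubation at room temperature to dye-loaded HTR2A-CHO cells. Fluorescence followed for 3 min, sampled every second.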

[13] = target: 5-hydroxytryptamine receptor 2A (Homo sapiens) (UniProt P28223); experiment: 5-hydroxytryptamine receptor 2A (HTR2A) small molecule agonists, cell-based qHTS assay (AID 1963587); further: nearly all actives have a fitted effect of over 30% in size
Outline: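 HTR2A-CHO cells, plated 18 h at 37 C/5% CO2, dye-loaded 1 h at 37 C; compounds in DMSO added by pin tool (agonist mode). Intracellular calcium flux read as kinetic fluorescence on FDSS over 2 min at 1 s intervals.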

[14] = target: Muscarinic acetylcholine receptor M1 (Homo sapiens) (UniProt P11229); experiment: Cholinergic receptor muscarinic 1 (CHRM1) small molecule antagonists, cell-based qHTS assay (AID 1963588); further: nearly all actives have a fitted effect of over 40% in size
Outline: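 CHRM1-CHO calcium-flux assay, antagonist mode. Cells were seeded 18 h, dye-loaded 1 h at 37 C and given compound for 5 min at RT, then acetylcholine was added at 50nM. FDSS fluorescence was read 3 min; 15 concentrations, three runs.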

[15] = target: Muscarinic acetylcholine receptor M1 (Homo sapiens) (UniProt P11229); experiment: Cholinergic receptor muscarinic 1 (CHRM1) small molecule agonists, cell-based qHTS assay (AID 1963589); further: nearly all actives have a fitted effect of over 35% in size
Outline: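 CHO cells stably expressing human CHRM1, seeded 18 h at 37 C/5% CO2, dye-loaded 1 h at 37 C, then given compound in agonist mode; intracellular calcium fluorescence read kinetically at 1 s intervals. Fifteen concentrations, three independent runs.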

[16] = cAMP Responsive Elements (CRE) small molecule antagonists, cell-based qHTS assay (AID 1963591; active means well fitted inhibition curve with a large enough effect in the signal ratio in the repeat runs, not every such curve was filed as active; the % refers to the signal ratio)
Outline: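 CRE-bla HEK293T cells were plated 18 h at 37 °C/5% CO2, pinned with compound in DMSO, then stimulated with NKH477 at 0.25 uM final for 3 h. LiveBLAzer B/G FRET substrate was added and plates incubated 2 h at room temperature.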

[17] = target: Beta-2 adrenergic receptor (Homo sapiens) (UniProt P07550); experiment: Adrenergic beta2 receptor (ADRB2) small molecule antagonists, cell-based qHTS assay (AID 1963592); further: series mostly up to about 92 µM; nearly all actives have a fitted effect of over 50% in size
Outline: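 Cells (CHO, stable ADRB2 overexpression) incubated 18-20hr at 37C; compounds added from DMSO; agonist mix (1nM isoproterenol, 100uM IBMX, 25uM Ro-20-1724) added; 0.5hr RT; d2-cAMP and anti-cAMP-cryptate added; 1hr RT; 665/615 nm read.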

[18] = target: D(2) dopamine receptor (Homo sapiens) (UniProt P14416); experiment: Dopamine D2 receptor (DRD2) small molecule agonists, cell-based qHTS assay (AID 1963594); further: nearly all actives have a fitted effect of over 35% in size
Outline: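 HEK293 cells stably expressing DRD2 were cultured 24 h at 37 C, then given Ro20-1724 (0.1 mM final) and compounds for 10 min at room temperature. NKH477 (200nM) was then added for 30 min. cAMP was read by HTRF.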

[19] = target: D(2) dopamine receptor (Homo sapiens) (UniProt P14416); experiment: Dopamine D2 receptor (DRD2) small molecule antagonists, cell-based qHTS assay (AID 1963595; active means well fitted inhibition curve with a large enough effect in the signal ratio in the repeat runs, with a control signal flat; the % refers to the signal ratio)
Outline: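 HEK293 cells stably expressing DRD2, preincubated with 0.1 mM Ro20-1724 and compounds 10 min, were stimulated with 200 nM NKH477 plus 12 nM quinpirole for 30 min at room temperature; cAMP measured by HTRF (665/620 nm).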

[20] = cAMP Responsive Elements (CRE) small molecule agonists, cell-based qHTS assay (AID 1963590)
Outline: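 CRE-bla HEK 293T cells in DMEM with 10% dialyzed FBS, NEAA, pyruvate and 25 mM HEPES were plated 18 h at 37 C/5% CO2, then exposed to compounds in DMSO for 3 h before LiveBLAzer B/G FRET substrate addition.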

Measured: Potency

Chain of Gonadotropin-releasing hormone receptor (Homo sapiens) (P30968 whole entry, looked up): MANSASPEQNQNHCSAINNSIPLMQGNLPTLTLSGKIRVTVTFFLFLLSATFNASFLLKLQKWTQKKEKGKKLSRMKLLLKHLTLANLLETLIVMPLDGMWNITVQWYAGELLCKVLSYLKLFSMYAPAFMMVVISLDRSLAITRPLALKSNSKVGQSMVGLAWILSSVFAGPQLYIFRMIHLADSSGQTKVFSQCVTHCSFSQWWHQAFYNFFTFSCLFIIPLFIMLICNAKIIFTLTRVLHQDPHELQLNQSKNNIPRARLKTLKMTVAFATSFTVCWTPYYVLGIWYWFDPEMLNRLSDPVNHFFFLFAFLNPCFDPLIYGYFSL
Chain of D(2) dopamine receptor (Homo sapiens) (P14416 whole entry, looked up): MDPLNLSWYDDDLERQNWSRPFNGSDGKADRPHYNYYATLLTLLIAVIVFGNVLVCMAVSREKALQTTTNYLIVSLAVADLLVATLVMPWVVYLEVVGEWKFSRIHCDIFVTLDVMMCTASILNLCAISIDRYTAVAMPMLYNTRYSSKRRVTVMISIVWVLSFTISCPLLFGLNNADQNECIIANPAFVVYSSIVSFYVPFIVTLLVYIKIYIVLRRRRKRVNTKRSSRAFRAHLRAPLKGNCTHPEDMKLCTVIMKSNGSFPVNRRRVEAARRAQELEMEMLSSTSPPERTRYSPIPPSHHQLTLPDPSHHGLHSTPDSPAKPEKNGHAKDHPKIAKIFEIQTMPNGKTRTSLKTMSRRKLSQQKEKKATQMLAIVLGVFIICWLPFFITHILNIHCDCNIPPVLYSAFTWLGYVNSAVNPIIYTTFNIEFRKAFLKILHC
Chain of KiSS-1 receptor (Homo sapiens) (Q969F8 whole entry, looked up): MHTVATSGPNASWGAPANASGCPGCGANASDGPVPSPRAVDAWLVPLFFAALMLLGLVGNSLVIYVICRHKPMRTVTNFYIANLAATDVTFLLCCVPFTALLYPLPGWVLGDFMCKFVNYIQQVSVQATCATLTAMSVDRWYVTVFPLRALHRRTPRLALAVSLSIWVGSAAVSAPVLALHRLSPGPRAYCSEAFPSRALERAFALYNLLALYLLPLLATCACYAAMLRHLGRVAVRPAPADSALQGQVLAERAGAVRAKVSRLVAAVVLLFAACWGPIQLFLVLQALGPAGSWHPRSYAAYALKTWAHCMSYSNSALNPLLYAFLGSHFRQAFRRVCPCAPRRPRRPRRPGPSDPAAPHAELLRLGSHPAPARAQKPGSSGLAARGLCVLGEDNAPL
Chain of Muscarinic acetylcholine receptor M1 (Homo sapiens) (P11229 whole entry, looked up): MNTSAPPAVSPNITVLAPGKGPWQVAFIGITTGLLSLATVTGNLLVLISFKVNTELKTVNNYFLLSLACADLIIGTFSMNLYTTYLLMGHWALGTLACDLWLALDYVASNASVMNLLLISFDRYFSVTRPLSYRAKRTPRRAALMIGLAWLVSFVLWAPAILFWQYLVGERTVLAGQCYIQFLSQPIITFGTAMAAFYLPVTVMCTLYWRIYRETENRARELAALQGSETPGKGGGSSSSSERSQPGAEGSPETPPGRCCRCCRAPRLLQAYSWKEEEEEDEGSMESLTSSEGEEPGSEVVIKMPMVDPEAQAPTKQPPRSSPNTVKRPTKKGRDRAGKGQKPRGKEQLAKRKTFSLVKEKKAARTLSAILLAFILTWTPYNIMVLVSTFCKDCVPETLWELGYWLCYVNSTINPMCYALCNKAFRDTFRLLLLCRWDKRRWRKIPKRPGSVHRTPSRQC
Chain of 5-hydroxytryptamine receptor 2A (Homo sapiens) (P28223 whole entry, looked up): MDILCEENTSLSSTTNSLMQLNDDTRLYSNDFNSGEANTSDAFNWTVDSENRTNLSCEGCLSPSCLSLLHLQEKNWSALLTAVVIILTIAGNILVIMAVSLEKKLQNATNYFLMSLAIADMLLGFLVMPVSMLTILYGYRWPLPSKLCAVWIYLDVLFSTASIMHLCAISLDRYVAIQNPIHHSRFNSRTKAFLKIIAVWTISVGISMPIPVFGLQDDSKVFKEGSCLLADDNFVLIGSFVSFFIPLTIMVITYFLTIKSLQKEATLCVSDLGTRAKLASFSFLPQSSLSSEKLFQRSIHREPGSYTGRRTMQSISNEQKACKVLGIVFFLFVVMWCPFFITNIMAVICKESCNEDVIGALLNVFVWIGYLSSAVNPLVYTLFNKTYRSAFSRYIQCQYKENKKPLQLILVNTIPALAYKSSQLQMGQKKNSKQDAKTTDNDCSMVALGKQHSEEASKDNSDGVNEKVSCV
Chain of Beta-2 adrenergic receptor (Homo sapiens) (P07550 whole entry, looked up): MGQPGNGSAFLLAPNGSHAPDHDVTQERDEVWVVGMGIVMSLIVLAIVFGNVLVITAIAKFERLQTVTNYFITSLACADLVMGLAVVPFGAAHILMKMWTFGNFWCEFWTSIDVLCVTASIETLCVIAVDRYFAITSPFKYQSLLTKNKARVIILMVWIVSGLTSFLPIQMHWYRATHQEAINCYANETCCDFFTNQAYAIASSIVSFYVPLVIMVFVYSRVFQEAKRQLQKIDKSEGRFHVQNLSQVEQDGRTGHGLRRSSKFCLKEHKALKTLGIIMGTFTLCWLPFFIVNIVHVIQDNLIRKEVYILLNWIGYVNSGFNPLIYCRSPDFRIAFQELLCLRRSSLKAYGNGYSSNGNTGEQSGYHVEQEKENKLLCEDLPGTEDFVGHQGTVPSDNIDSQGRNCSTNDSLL

C=CN1CCCCCC1=O
not listed: [20]
inactive: all other assays above

O=C(CO)[C@@H](O)[C@H](O)[C@@H](O)CO
not listed: [20]
inactive: all other assays above

CC(C)(C)C(=O)/C=C/c1ccc(Cl)cc1
active: [2] 54.5 µM
not listed: [20]
inactive: all other assays above

Cc1ccc(NC(N)=O)cc1
not listed: [16] | [18]
inactive: all other assays above

COC(=O)NN
not listed: [16]
inactive: all other assays above

OC1CCC(C2CCCCC2)CC1 (stereo unspecified)
not listed: [16] | [17]
inactive: all other assays above

Cc1cccc(C)n1
not listed: [16]
inactive: all other assays above
